Measurements taken from PubChem BioAssay (NCATS).
Inconclusive results are not listed. Calls of active or inactive are those of the source. Calls come from the whole dose curve; as a rule, active = well fitted inhibition curve with a large enough effect; inconclusive = small, poorly fitted or top-dose-only effect; inactive = flat fitted curve, though single readings scatter.

Columns and labels:
CRL-7250 = normal cell line; test: Cytotoxic Profiling of Annotated Libraries Using Quantitative High-Throughput Screening (AID 1296008); conditions: Five cell lines viability, CellTiter-Glo ATP luminescence, 48-72 h; max response: hits give low values; for max response: % is set by controls: 0 for no effect and ±100 for the full control effect
In short: (§1)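 Cytotoxicity was measured as CellTiter-Glo ATP luminescence, read after 10 min at room temperature. Compound treatment of the cells lasted 48 or 72 hr at 37 degrees Celsius in a qHTS format.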

HEK293 = test: as above; conditions: Five cell lines viability, CellTiter-Glo ATP luminescence, 48-72 h; max response: hits give low values
In short: as §1

HaCat [1] = test: as above; conditions: Five cell lines viability, CellTiter-Glo ATP luminescence, 48-72 h; max response: hits give low values
In short: as §1

KB-3-1 = test: as above; conditions: Five cell lines viability, CellTiter-Glo ATP luminescence, 48-72 h; max response: hits give low values
In short: as §1

NIH3T3 [2] = test: as above; conditions: Five cell lines viability, CellTiter-Glo ATP luminescence, 48-72 h; max response: hits give low values
In short: as §1

HACAT [3] = test: qHTS assay to identify novel small-molecules to repurpose for Merkel cell carcinoma treatment (AID 1296009); conditions: MCC and control cell lines, CellTiter-Glo viability, 72 h; at 44.8 µM (top of the series) unless noted
In short: (§2)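 Cell viability, measured as CellTiter-Glo luminescence, was normalized between DMSO and no-cell wells. The cells had been exposed to 8- or 11-point compound dilutions for 72 hr at 37 degree celsius.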

NIH3T3 [4] = test: as above; conditions: MCC and control cell lines, CellTiter-Glo viability, 72 h; at 44.8 µM (top of the series) unless noted
In short: as §2

Measured: max response
Note: nearly all actives have a fitted effect of over 60% in size.

C/C=C(\C)C(=O)OCC1OC(OCC2OC(OC3(CO)OC(CO)C(O)C3O)C(O)C(O)C2O)C(O)C(O)C1O (stereo unspecified)
inactive: CRL-7250 -0.798% | HEK293 -3.28% | HaCat [1] | KB-3-1 | NIH3T3 [2] | HACAT [3] inactive [at 17.4 µM] | NIH3T3 [4] inactive [at 17.4 µM]

CC1(C)CC[C@]2(C(=O)O[C@@H]3O[C@H](CO)[C@@H](O)[C@H](O)[C@H]3O)CC[C@]3(C)C(=CCC4[C@@]5(C)C[C@@H](O)[C@H](O)[C@@](C)(CO)C5[C@H](O)C[C@]43C)C2C1 (stereo partly specified)
inactive: CRL-7250 -10.1% | HEK293 -14.5% | HaCat [1] | KB-3-1 -2.95% | NIH3T3 [2] | HACAT [3] inactive [at 17.4 µM] | NIH3T3 [4] inactive [at 17.4 µM]

CC1=CC(=O)[C@]2(O[C@@H]3O[C@@H](C)[C@H](O)[C@@H](O)[C@H]3O)C=CO[C@@H](O[C@@H]3O[C@H](CO)[C@@H](O)[C@H](O)[C@H]3O)[C@H]12
inactive: CRL-7250 | HEK293 -3.6% | HaCat [1] | KB-3-1 | NIH3T3 [2] | HACAT [3] inactive [at 17.4 µM] | NIH3T3 [4] inactive [at 17.4 µM]

CC(C)=CCC/C(C)=C/CO[C@@H]1O[C@H](CO[C@@H]2O[C@@H](CO)[C@H](O)[C@H]2O)[C@@H](O)[C@H](O)[C@H]1O
inactive: CRL-7250 -10.8% | HEK293 -7.37% | HaCat [1] | KB-3-1 | NIH3T3 [2] | HACAT [3] inactive [at 17.4 µM] | NIH3T3 [4] inactive [at 17.4 µM]

CC1CC2OCC3(O)CCC(O)C(C14CC(c1ccoc1)OC4=O)C23CO (stereo unspecified)
inactive: CRL-7250 | HEK293 -3.58% | HaCat [1] | KB-3-1 9.94% | NIH3T3 [2] | HACAT [3] | NIH3T3 [4]

COc1cc(C2OCC3(O)C(c4ccc(O[C@@H]5O[C@H](CO)[C@@H](O)[C@H](O)[C@H]5O)c(OC)c4)OCC23O)ccc1O (stereo partly specified)
inactive: CRL-7250 | HEK293 -0.768% | HaCat [1] | KB-3-1 7.65% | NIH3T3 [2] | HACAT [3] inactive [at 17.4 µM] | NIH3T3 [4] inactive [at 17.4 µM]

Cc1ccc(-n2nc(C(C)(C)C)cc2NC(=O)Nc2cc(COc3cccnc3)[nH]n2)cc1
inactive: CRL-7250 -4.33% | HEK293 -3.79% | HaCat [1] | KB-3-1 | NIH3T3 [2] | HACAT [3] | NIH3T3 [4]

CC1(CO)CC(O)C2(C)CCC3(C)C(=CCC4C5(C=O)CCC(OC6OC(C(=O)O)C(O)C(O)C6OC6OC(C(=O)O)C(O)C(O)C6O)C(C)(C)C5CCC43C)C2C1 (stereo unspecified)
inactive: CRL-7250 | HEK293 -10.9% | HaCat [1] | KB-3-1 | NIH3T3 [2] | HACAT [3] inactive [at 9.27 µM] | NIH3T3 [4] inactive [at 9.27 µM]

CC1CCC2(C(=O)O)CCC3(C)C(=CCC4C5(C)CCC(O)C(C)(C(=O)O)C5CCC43C)C2C1(C)O (stereo unspecified)
inactive: CRL-7250 -10.9% | HEK293 -11.5% | HaCat [1] | KB-3-1 3.72% | NIH3T3 [2] | HACAT [3] inactive [at 17.4 µM] | NIH3T3 [4] inactive [at 17.4 µM]

CN1CCN(C(=O)c2cc3cc(Cl)ccc3[nH]2)CC1
inactive: CRL-7250 -2.46% | HEK293 -8.86% | HaCat [1] | KB-3-1 -0.0663% | NIH3T3 [2] | HACAT [3] | NIH3T3 [4]

C=C1C(O)CCC2(C)CC3(OC)OC(=O)C(C)=C3CC12 (stereo unspecified)
inactive: CRL-7250 | HEK293 0.468% | HaCat [1] | KB-3-1 3.24% | NIH3T3 [2] | HACAT [3] | NIH3T3 [4]

CC(=C\C(C)O)/C=C(\C)C(=O)CC1CC(CC(N)=O)CC(=O)O1 (stereo unspecified)
inactive: CRL-7250 | HEK293 1.11% | HaCat [1] | KB-3-1 | NIH3T3 [2] | HACAT [3] | NIH3T3 [4]

CC1(C)CC[C@]2(C(=O)O[C@@H]3O[C@H](CO[C@@H]4O[C@H](CO[C@@H]5O[C@H](CO)[C@H](O)[C@H](O)[C@H]5O)[C@@H](O)[C@H](O)[C@H]4O)[C@@H](O)[C@H](O[C@@H]4O[C@H](CO)[C@@H](O)[C@H](O)[C@H]4O)[C@H]3O)[C@H](O)C[C@]3(C)C(=CCC4[C@@]5(C)CC[C@H](O[C@@H]6OC[C@@H](O)[C@H](O)[C@H]6O)[C@@](C)(C(=O)O)C5CC[C@]43C)[C@@H]2C1 (stereo partly specified)
inactive: CRL-7250 2.11% | HEK293 -1.97% | HaCat [1] | KB-3-1 | NIH3T3 [2] | HACAT [3] inactive [at 9.27 µM] | NIH3T3 [4] inactive [at 9.27 µM]
